This is a sample that favours compounds with a hit; in the whole collection about 5.1% have one here.
RAM inhibit: inhibitors of the yeast RAM network; hit rate 1.8% among 190,000; inhibition, % at 50 µM; S. cerevisiae dse1pr::URA3 reporter, 5-FOA growth OD615, 2 d; analog-sensitive cbk1-as2 kinase mutant strain;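 active = inhibition above a set limit, 3 SD over mean compound inhibition, cut at about 8.4% in these data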;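 note: 0% = DMSO-only wells with no growth and 100% = 10 µM 1-NA-PP1 full growth; inhibition rescues growth on 5-FOA so higher OD means more RAM inhibition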
S1P4 agonist: agonists of human S1P4 receptor; hit rate 0.35% among 220,000; O95977; activation, % at 4.98 µM; AID 1509; S1P4-expressing cell line, agonist reporter assay; in the data active = activation above about 11%;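 note: 0% = DMSO vehicle and 100% = reference agonist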
S1P3 antag: blocks the human S1P3 receptor; Q99500; inhibition, % at 4.98 µM; CHO S1P3 NFAT-BLA reporter, FRET fluorescence, antagonist mode; hit rate 0.27% among 170,000; AID 485;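 active = inhibition above the plate cutoff, the mean inhibition of test wells on that plate plus 3 SD, cut at about 28% in these data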;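 note: cells challenged with S1P at its EC80 of 0.8 µM; blue over green emission ratio from cleaved BLA substrate after 4 h stimulation; 0% = S1P-stimulated wells and 100% = unstimulated DMSO-only wells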
ROMK primary: modulators of human ROMK potassium channel | Tet-inducible ROMK, thallium flux fluorescence; actives lie on both sides | AID 1918 | B-score at 10 µM | hit rate 2% among 130,000;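 active = signal ratio slope over the read window, or its plate-corrected B-score, at least 3 SD from the plate mean, either direction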;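 note: B-score of the F/F0 ratio slope over 7 to 12 s after thallium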
Cl transport mod: KCC2 (human) Cl- transport modulation. Q9H2X9. KCC2 cells, thallium flux FluoZin-2 fluorescence. B-score of Tl+ flux slope (higher = more flux/activation; lower = inhibition) at 10 µM. hit rate 2.2% among 190,000. AID 1456;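 active = thallium flux slope and its plate-corrected score both differing from the plate sample mean at a set confidence after two filtering rounds, in either direction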;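 note: slope of fluorescence scaled to starting intensity during 10 to 20 s after thallium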
Target sequence (Q9H2X9 whole entry, looked up): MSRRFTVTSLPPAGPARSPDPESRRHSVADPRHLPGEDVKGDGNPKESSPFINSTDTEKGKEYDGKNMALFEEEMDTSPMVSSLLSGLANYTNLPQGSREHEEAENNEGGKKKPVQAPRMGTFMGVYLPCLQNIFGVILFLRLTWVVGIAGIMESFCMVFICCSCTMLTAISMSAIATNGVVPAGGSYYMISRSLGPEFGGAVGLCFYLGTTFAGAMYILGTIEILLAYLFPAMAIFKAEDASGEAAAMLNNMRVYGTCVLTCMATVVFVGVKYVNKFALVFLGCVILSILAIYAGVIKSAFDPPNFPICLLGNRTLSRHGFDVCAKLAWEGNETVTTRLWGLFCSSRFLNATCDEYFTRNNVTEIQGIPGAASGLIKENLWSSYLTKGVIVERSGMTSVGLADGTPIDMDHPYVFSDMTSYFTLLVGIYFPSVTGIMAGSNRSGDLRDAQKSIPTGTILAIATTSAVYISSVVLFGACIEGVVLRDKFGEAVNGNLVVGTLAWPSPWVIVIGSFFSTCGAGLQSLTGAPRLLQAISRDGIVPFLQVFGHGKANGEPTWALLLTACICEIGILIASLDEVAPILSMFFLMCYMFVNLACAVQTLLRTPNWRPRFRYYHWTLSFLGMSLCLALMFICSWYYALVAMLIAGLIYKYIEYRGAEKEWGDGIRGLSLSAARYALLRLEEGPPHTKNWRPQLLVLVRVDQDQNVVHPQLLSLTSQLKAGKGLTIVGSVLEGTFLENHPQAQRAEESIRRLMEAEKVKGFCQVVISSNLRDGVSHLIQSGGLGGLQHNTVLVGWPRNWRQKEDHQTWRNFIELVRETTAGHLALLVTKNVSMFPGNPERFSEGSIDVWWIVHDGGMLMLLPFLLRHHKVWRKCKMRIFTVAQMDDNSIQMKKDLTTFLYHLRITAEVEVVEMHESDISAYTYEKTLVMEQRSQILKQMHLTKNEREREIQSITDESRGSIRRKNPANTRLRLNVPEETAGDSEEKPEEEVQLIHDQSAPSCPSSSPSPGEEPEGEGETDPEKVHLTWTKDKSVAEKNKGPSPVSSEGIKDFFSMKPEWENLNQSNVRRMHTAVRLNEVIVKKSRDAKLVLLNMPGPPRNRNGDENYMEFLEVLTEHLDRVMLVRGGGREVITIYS
S1P4 antag: blocks the human S1P4 receptor; O95977; S1P4-expressing cells, antagonist mode, reporter read-out; inhibition, % at 4.98 µM; hit rate 0.26% among 220,000; in the data active = inhibition above about 29%;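 note: 0% = wells stimulated with agonist and 100% = vehicle wells without agonist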
ROMK hit retest: human ROMK channel modulation, retest confirmation; shares compounds with ROMK primary; normalized thallium flux (F/F0 slope) at 10 µM; ROMK thallium flux, fluorescence ratio; active compounds read low; AID 1917; hit rate 54% among 3,000;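 active = Flux at 10 µM at least 3 SD below or above vehicle control mean in one or both replicates; inconclusive = no clear call, values can overlap the other calls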
An asterisk follows results filed as active; i = inactive; u = inconclusive; x = not tested or not shown.

SMILES | RAM inhibit | S1P4 agonist | S1P3 antag | ROMK primary | Cl transport mod | S1P4 antag | ROMK hit retest
O=C1c2ccccc2-c2n[nH]c(=O)c3ccc(N4CCCCC4)c1c23 | 1.0 | -2.7 | 3.5 | 0.0265 | 0.404 | 0.7 | x
Cc1ccccc1C(=O)NNC(=S)Nc1cccc(C(F)(F)F)c1 | 2.9 | 3.1 | 18.1 | x | -0.0123 | -0.3 | 0.0643*
CCCCN(CCCC)CC(O)COc1ccccc1C(=O)Nc1ccccc1 (stereo not given) | 1.4 | -1.0 | -28.3 | -3.49* | -0.266 | 6.9 | 0.0532*
CCCCn1c(=N)n(CC(O)COc2cccc(C)c2)c2ccccc21 (stereo not given) | 0.5 | -1.1 | -5.0 | -5.78* | x | 8.9 | 0.0511*
CC(C)(C)C1CCC(=NNC(=O)c2cc3c(s2)CCCC3)CC1 (stereo not given) | -0.6 | 4.8 | 13.3 | 1.04 | -0.458 | 0.1 | x
CN(C)/C=C/c1onc(-c2c(Cl)cccc2Cl)c1C#N | 4.0 | 0.7 | -11.0 | -0.0924 | 1.16 | 4.7 | x
COc1ccc(C2(CNS(=O)(=O)c3ccccc3)CCOCC2)cc1 | 2.8 | 1.8 | -5.0 | 1.32 | 0.852 | -7.9 | x
CCOc1ccc2nc(C)cc(C(=O)O)c2c1 | 2.2 | 2.2 | 1.0 | 1.85* | 0.517 | 11.8 | 0.0872
CN1CCN(C(=O)c2ccc3c(=O)n(Cc4ccco4)c(=S)[nH]c3c2)CC1 | -0.2 | -0.8 | x | 0.744 | 0.612 | -8.1 | x
O=c1c(C(c2ccc(F)cc2)c2c(O)nc3n(c2=O)CCS3)c(O)nc2n1CCS2 | x | 0.2 | -3.5 | x | -0.188 | -0.3 | x
CC(=O)c1c(C)c2c(n1CCN(C)C)CCCC2 | 0.5 | -2.2 | x | 3.47* | x | 0.2 | 0.0777
COc1ccc(/C=N/NC(=O)c2cccnc2)cc1CSc1nc2ccccc2s1 | 6.4 | 0.0 | 12.6 | x | -0.919 | 0.5 | 0.0826
O=C(COc1ncnc2scc(-c3ccc(Cl)cc3)c12)NCc1ccco1 | 2.0 | 1.2 | x | x | -0.507 | -10.6 | 0.061*
CCN1C(=O)/C(=C/c2cccs2)S/C1=N\S(=O)(=O)c1ccc(C)cc1 | 4.9 | 7.3 | 7.0 | x | 1.23 | -11.1 | x
C=CCn1c(=N)n(CC(O)COc2ccccc2OC)c2ccccc21 (stereo not given) | -0.1 | 0.1 | -18.9 | x | -0.0867 | -24.7 | x
Cc1nc(Nc2ccccc2)sc1-c1ccccc1 | -2.2 | 2.4 | -10.8 | 0.994 | 0.644 | 2.9 | x
COC(=O)[C@H]1C[C@@H]1[C@H](NC(=O)c1ccccc1)c1ccccc1 | 0.4 | -1.0 | -0.1 | -0.372 | -0.00999 | 8.2 | x
Cc1sc(NC(=O)c2ccccc2)c(C(c2ccc(Cl)cc2)N2CCN(CCO)CC2)c1C (stereo not given) | 0.8 | 0.2 | -7.8 | -2.41* | -0.245 | -10.5 | 0.0714
CN(C)S(=O)(=O)c1cccc(NC(=S)N/N=C/c2ccc(O)c(O)c2O)c1 | x | 0.3 | -8.5 | x | -1.69 | -20.8 | x
COc1ccc(C(=O)Nc2ncc3c(n2)CC(c2ccco2)CC3=O)cc1 (stereo not given) | 3.3 | 4.0 | -28.0 | -6.48* | 0.211 | 2.8 | 0.0726
Cc1cc(Nc2ccccc2)nc(NCc2ccccc2)n1 | 4.1 | 1.6 | 23.3 | x | 0.177 | -7.2 | x
O=C(CCl)N(c1ccccc1)c1ccccc1 | 0.1 | 3.7 | -15.7 | -5.4* | 3.67 | 3.7 | 0.0533*
Cc1ccc(NC(=O)CSC(C)C(=O)NCCc2ccccn2)cc1 (stereo not given) | -0.5 | 0.5 | -21.0 | -2.76* | -0.726 | 7.9 | 0.0722
Nc1c(C(=O)N/N=C/c2ccc(OCc3ccccc3)cc2)cnn1-c1ccccc1 | x | -0.3 | -5.9 | -12.9* | 2.32 | 0.2 | 0.0751
N#C/C(=C\c1cccc([N+](=O)[O-])c1)C(=O)NCc1cccnc1 | 1.2 | -1.4 | -13.4 | x | 0.815 | -10.1 | 0.0223*
SMILES | RAM inhibit | S1P4 agonist | S1P3 antag | ROMK primary | Cl transport mod | S1P4 antag | ROMK hit retest
COc1ccc(C(=O)COc2ccc(F)cc2)c(O)c1C | 2.8 | -1.8 | 1.5 | x | 0.355 | -1.6 | x
Fc1cccc(F)c1-n1c(CN2CCCCC2)csc1=S | 1.9 | 1.1 | 4.8 | 0.175 | -1.67 | -14.8 | x
N/C(=N/O)c1ccccc1N1CCC(Cc2ccccc2)CC1 | 0.1 | -0.7 | -21.8 | -4.51* | -3.15 | -2.9 | 0.0736
NC(=O)NC(=O)COC(=O)CC12CC3CC(CC(C3)C1)C2 | 2.0 | 0.1 | 2.2 | 0.808 | -0.3 | -4.2 | x
O=C(Nc1ccc2c(c1)ncn2-c1ccccc1)c1ccco1 | 0.7 | 1.7 | 28.2 | 1.07 | -0.0987 | 4.4 | x
C=CCN1C=C/C(=C\C=C(C#N)C#N)c2ccccc21 | 4.2 | 1.2 | -12.1 | x | -0.0448 | -7.2 | x

Assay outcomes deposited in PubChem BioAssay by several laboratories.
